# Measured values as given in PubChem BioAssay AID434936 (National Center for Advancing Translational Sciences (NCATS), 2010).
# Inconclusive results are not listed. Activity calls are given as the source filed them. Calls follow the shape of the dose curve; as a rule, active = well fitted curve in either direction with a large enough effect; inconclusive = small, poorly fitted or top-dose-only effect; inactive = flat fitted curve, though single readings scatter.
# Target: Neuropeptide S receptor (Homo sapiens) (UniProt Q6W5P4)
# Experiment: Confirmation Concentration-Response Assay for Antagonists of the Neuropeptide S Receptor: Robust Characterization of cAMP Signal Transduction
# Details: CHO-NPSR cells, NPS-stimulated cAMP TR-FRET
# Text: NIH Chemical Genomics Center [NCGC] NIH Molecular Libraries Probe Production centers Network [MLPCN] MLPCN Grant: X01-DA026210-01 Assay Submitter (PI): Heilig, Markus Alexander NCGC Assay Overview: Neuropeptide S receptor (NPSR), previously known as GPR154, is a recently de-orphanized G protein coupled receptor. Its endogenous ligand is the 20 amino acids peptide Neuropeptide S (NPS). […] NPS and its receptor are found in various tissues. Specifically they are highly expressed in brain areas that have been implicated in modulation of arousal, stress and anxiety. Central administration of NPS in mice produces an unusual profile of activity by inducing wakefulness and arousal, while at the same time suppressing anxiety. Therefore, NPSR may represent a novel drug target for the treatment of sleep and anxiety disorders. To identify NPSR antagonists, we developed a cell-based cAMP assay. NPS can stimulate the production of cAMP in Chinese hamster ovary cells stably expressing NPS receptor. This change in intracellular cAMP level can be detected by a homogeneous LANCE cAMP assay based on the TR-FRET (time resolved fluorescence resonance energy transfer) between a europium-labeled cAMP tracer complex and a cAMP-specific antibody labeled with Alexa Fluor 647. The europium-labeled cAMP tracer complex is formed by the tight interaction between Biotin-cAMP (b-cAMP) and streptavidin labeled with Europium-W8044 chelate (Eu-SA). Light pulse at 320 nm excites the europium of the cAMP tracer and the energy emitted is transferred to the Alexa molecule bound to the cAMP antibody, generating a TR-FRET signal at 665 nm. Residual energy from the europium will produce a light at 620 nm. The native unlabeled cAMP from cell lysates competes with the europium-cAMP tracer for antibody binding and reversely reduces the emission signal of Alexa by interrupting FRET between the two labeled molecules. Both emission signals from the FRET donor (620 nm) and the acceptor (665 nm) can be detected by a plate reader in the TRF mode. Expression of result in fluorescence ratio (665 nm/620 nm) helps to normalize differences due to cell density and reagent dispensing. This assay was successfully optimized to a 1536-well plate format. Select compounds from the primary screen (AID 1461) were chosen for confirmation based on potency, efficacy, SAR, and activity across other assays in PubChem and at NCGC. Other compounds are analogs of active compounds from the primary screen. This particular assay uses a high density of sampling across concentration-response space to establish more confidence estimates of potency.
# NCGC Assay Protocol Summary: A Chinese hamster ovary (CHO) cell line stably expressing the NPS receptor (CHO-NPSR) was obtained from Dr. Heilig lab at NIAAA and maintained in F-12 Kaighn's media (Invitrogen, Carlsbad, CA, 21127) supplemented with 10 % FBS, 100 units/ml penicillin, 100 ug/ml streptomycin and 250 ug/ml geneticin at 37C, 5% CO2 in a humidified atmosphere. Before the assay, aliquots of cells were frozen and stored at -135C. The assay was performed in 1536-well format. Data are reported for both the ratio of the two emission wavelengths, and also for the component 'donor' channel, Em2=620. […] IC50 values were determined from concentration-response data modeled with the standard Hill equation. NPS 1536-well assay protocol: (1) Fresh or frozen CHO-NPSR cells were suspended in F-12 Kaighn's media supplemented with 10 % FBS, 100 units/ml penicillin and 100 ug/ml streptomycin. Cells were plated at 4 ul/well (1200 cells) to white, tissue culture treated 1536-well plates, and then cultured at 37C, 5 % CO2 for 16 to 30 hours. (2) Add 23 nl/well of compound in DMSO solution. The final titration for each compound was between 0.6 nM and 46 uM. […]
# Neuropeptide S receptor (Homo sapiens), sequence (Q6W5P4 whole entry, looked up): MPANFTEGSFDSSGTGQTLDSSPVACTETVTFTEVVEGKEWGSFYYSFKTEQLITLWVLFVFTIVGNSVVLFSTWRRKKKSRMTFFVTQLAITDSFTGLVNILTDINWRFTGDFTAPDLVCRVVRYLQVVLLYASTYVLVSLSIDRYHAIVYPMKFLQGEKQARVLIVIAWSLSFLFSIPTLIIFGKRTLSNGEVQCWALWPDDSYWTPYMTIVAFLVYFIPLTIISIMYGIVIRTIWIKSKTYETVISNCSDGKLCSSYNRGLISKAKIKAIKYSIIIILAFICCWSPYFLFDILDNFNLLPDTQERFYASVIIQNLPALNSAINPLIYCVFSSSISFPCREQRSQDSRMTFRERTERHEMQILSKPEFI
row,SMILES,Potency
1,Cc1c(P(=S)(c2ccccc2)c2ccccc2)[n+]2ccccc2n1Cc1ccccc1,1250 nM (active)
2,Cc1c(P(=S)(c2ccccc2)c2ccccc2)[n+]2ccccc2n1C/C=C/c1ccccc1,44.5 nM (active)
3,Cc1c(P(=S)(c2ccccc2)c2ccccc2)[n+]2ccccc2n1CCc1ccccc1,2100 nM (active)
4,Cc1c(P(=S)(c2ccccc2)c2ccccc2)[n+]2ccccc2n1CCCCCc1ccccc1,705 nM (active)
5,Cc1c(P(=S)(c2ccccc2)c2ccccc2)[n+]2ccccc2n1CCCCc1ccccc1,1.1 nM (active)
6,Cc1nc2ccccn2c1P(=S)(c1ccccc1)c1ccccc1,17700 nM (active)
7,Cc1c(P(=S)(c2ccccc2)c2ccccc2)[n+]2ccccc2n1CCCc1ccccc1,106 nM (active)
8,Cc1c(P(=S)(c2ccccc2)c2ccccc2)[n+]2ccccc2n1C,1670 nM (active)
